{"source": "PubChem BioAssay (NCATS)", "note": "Records with an inconclusive call do not appear. Activity calls are given as the source filed them. Calls come from the whole dose curve; as a rule, active = well fitted inhibition curve with a large enough effect; inconclusive = small, poorly fitted or top-dose-only effect; inactive = flat fitted curve, though single readings scatter. % is set by controls: 0 for no effect and ±100 for the full control effect; potency is the fitted concentration of half-maximal effect."}
{"assay": "qHTS to identify inhibitors of the type 1 interferon - major histocompatibility complex class I in skeletal muscle: primary screen against the NCATS Pharmaceutical Collection (AID 1347407)", "details": "human skeletal muscle cells, IFN-b-induced MHC-I HiBiT luminescence, 24 h; series mostly up to 45.9 µM; activity change, negative = inhibition: at the top concentration", "description": "Assay Submitter (PI): Travis B. Kinder Ph.D. & James Inglese Ph.D.\nAssay Development and Screening Technology Laboratory (ADST)\nNational Center for Advancing Translational Sciences (NCATS), Rockville, MD\nNational Institute of Health (NIH), Bethesda, Maryland\nIdiopathic inflammatory myopathies, collectively referred to as myositis, are a group of rare autoimmune diseases characterized by skeletal muscle inflammation, weakness, and usually accompanied by systemic pathologies of the skin, lungs, or vasculature. Current immunosuppressive therapies and glucocorticoids are often not curative and are accompanied by harsh side effects, especially in children with juvenile myositis. We initiated a drug repurposing and development program to identify more targeted, less toxic therapeutics to treat myositis. Although its cause is not known, muscle from a subset of patients have an abundance of the inflammatory type 1 interferon (IFN) and a down-stream product major histocompatibility complex class I (MHC class I), which are both thought to contribute to damage and weakness. We conducted quantitative high throughput screening on 6,576 compounds (4,679 unique) through a series of cell-based assays to identify those that inhibit the IFN-stimulated expression of MHC class I in muscle precursor cells (myoblasts). The compound identification and evaluation strategy utilized a primary screen with reporter-tagged MHC class I in genome-engineered myoblasts, ATP content counter screen for viability, HLA-ABC immunofluorescence secondary screen, and HLA-B RT-qPCR tertiary screen.\nThe primary screen utilized CRISPR/Cas9 genome-engineering of immortalized human myoblasts, C25cl48, where a pro-luminescent reporter HiBit was fused to the C-terminus of endogenous MHC class I allele HLA-B*08:01 (HLA-B HiBit myoblasts). HiBit is an 11 amino acid fragment of NanoLuc luminescent reporter (Promega Corporation), and when complexed to the larger LgBit fragment, the reconstituted enzyme produces light in the presence of furimazine substrate (Schwinn et al., 2018). Briefly, HLA-B HiBit myoblasts were plated into 1536-well plates, treated with 4.0 ng/ml human IFN-beta and 2,816 compounds from the NCATS Pharmaceutical Collection (NPC) that contains all drugs approved in the US, EU, and Japan (Huang et al., 2011) in an 8-point, 1:5 titration with a high final concentration of 46 uM. After 24 hrs of treatment, cells were assayed by Nano-Glo HiBiT Lytic Detection System (Promega) and luminescence measured by a ViewLux 1430 Ultra HTS (Perkin Elmer).\nHuang R, Southall N, Wang Y, Yasgar A, Shinn P, Jadhav A, Nguyen D-T, Austin CP. 2011. The NCGC pharmaceutical collection: a comprehensive resource of clinically approved drugs enabling repurposing and chemical genomics. Sci Transl Med 3:80ps16. doi:10.1126/scitranslmed.3001862\nSchwinn MK, Machleidt T, Zimmerman K, Eggers CT, Dixon AS, Hurst R, Hall MP, Encell LP, Binkowski BF, Wood K V. 2018. CRISPR-Mediated Tagging of Endogenous Proteins with a Luminescent Peptide. ACS Chem Biol 13:467-474. doi:10.1021/acschembio.7b00549\nPROTOCOL TABLE (as described by Inglese et al., 2007)\nSEQUENCE No. (e.g., 1, 2, 3, etc.); […] (e.g., Cells, Incubation, Reagent, etc.); VALUE; DESCRIPTION\n1a; Cells; 5 uL; Use a Multidrop Combi (Thermo Scientific) to seed 350 cells/well into nine Greiner 1536 well white/solid bottom, high base, TC plates in 5 ul/well of iHSKM growth medium (GM) without dexamethasone into columns 1+2. Add metal lids with gas-exchange holes\n1b; Cells; 5 uL; Use a Multidrop Combi (Thermo Scientific) to seed 350 cells/well into nine Greiner 1536 well white/solid bottom, high base, TC plates in 5 ul/well of iHSKM GM without dexamethasone + 4 ng/ml IFN-b into columns 3 - 48. Add metal lids with gas-exchange holes\n2; Incubate; 1 hr; Incubate at 37 C, 5% CO2, 95% RH\n[…]"}
{"smiles": "CC(C(=O)O)c1ccc(C(=O)c2cccs2)cc1", "note": "(stereo not given)", "activity change, negative = inhibition": "-2.83% (inactive)"}
{"smiles": "CO[C@@]1(NC(=O)Cc2cccs2)C(=O)N2C(C(=O)O)=C(COC(N)=O)CS[C@@H]21", "activity change, negative = inhibition": "-2.23% (inactive)"}
{"smiles": "O=C(O)/C=C\\C(=O)O", "activity change, negative = inhibition": "26.1% (inactive)"}
{"smiles": "CCOc1ccc2nc(S(N)(=O)=O)sc2c1", "activity change, negative = inhibition": "-9.12% (inactive)"}
{"smiles": "O=C(OCc1ccccc1)c1ccccc1", "activity change, negative = inhibition": "-2.62% (inactive)"}
{"smiles": "Clc1ccccc1-c1nc(-c2ccncc2)no1", "activity change, negative = inhibition": "-18.8% (inactive)"}
{"smiles": "CCCCCCOc1ccccc1C(N)=O", "activity change, negative = inhibition": "6.56% (inactive)"}
{"smiles": "COc1cc2c3cc1Oc1cc(ccc1O)C[C@@H]1c4c(cc(OC)c(O)c4Oc4ccc(cc4)C[C@@H]3N(C)CC2)CC[N+]1(C)C", "activity change, negative = inhibition": "0.028% (inactive)"}
{"smiles": "c1ccc(CCNc2nc(-c3ccccc3)cs2)cc1", "activity change, negative = inhibition": "-9.56% (inactive)"}
{"smiles": "CCCCCCCCCCCCCCCC(=O)OC(C)C", "activity change, negative = inhibition": "-0.234% (inactive)"}
{"smiles": "CN(C)[C@@H]1C(=O)C(C(=O)NCN2CCCC2)=C(O)[C@@]2(O)C(=O)C3=C(O)c4c(O)cccc4[C@@](C)(O)C3C[C@@H]12", "note": "(stereo not given in full)", "activity change, negative = inhibition": "-6.27% (inactive)"}
{"smiles": "CCCCCCCCCCCCOCCO", "activity change, negative = inhibition": "-3.97% (inactive)"}
{"smiles": "O=C(/C=C/c1ccccc1)NCCO", "activity change, negative = inhibition": "4.81% (inactive)"}
{"smiles": "O=C(O)Cc1ccc(-c2ccccc2)cc1", "activity change, negative = inhibition": "5.22% (inactive)"}
{"smiles": "Nc1cc(-c2ccncc2)c[nH]c1=O", "activity change, negative = inhibition": "0.987% (inactive)"}
{"smiles": "Nc1nc2ccc([N+](=O)[O-])cc2s1", "activity change, negative = inhibition": "-23.9% [at 92.2 µM] (inactive)"}
{"smiles": "CC(=O)SCC(CC(=O)c1ccc(C)cc1)C(=O)O", "note": "(stereo not given)", "activity change, negative = inhibition": "-18.1% (inactive)"}
{"smiles": "Nc1ccc(O)c(C(=O)O)c1", "activity change, negative = inhibition": "-0.258% (inactive)"}
{"smiles": "COc1cc(NC(C)CCCN)c2ncccc2c1", "note": "(stereo not given)", "activity change, negative = inhibition": "-7.45% (inactive)"}
{"smiles": "CC(C(=O)O)c1ccc2c(c1)[nH]c1ccc(Cl)cc12", "note": "(stereo not given)", "activity change, negative = inhibition": "-5.94% (inactive)"}
{"smiles": "O=C1CN(/N=C/c2ccc([N+](=O)[O-])o2)C(=O)N1", "activity change, negative = inhibition": "1.05% (inactive)"}
{"smiles": "C#CC1(O)CC[C@H]2[C@@H]3CCC4=CCCC[C@@H]4[C@H]3CC[C@@]21C", "note": "(stereo not given in full)", "activity change, negative = inhibition": "24.7% (inactive)"}
{"smiles": "CNC(=O)c1c(I)c(NC(=O)CCCCC(=O)Nc2c(I)c(C(=O)O)c(I)c(C(=O)NC)c2I)c(I)c(C(=O)O)c1I", "activity change, negative = inhibition": "7.56% (inactive)"}
{"smiles": "Cc1c(C(=O)O)c(O)cc2c1C(=O)c1c(O)c([C@@H]3O[C@H](CO)[C@@H](O)[C@H](O)[C@H]3O)c(O)c(O)c1C2=O", "activity change, negative = inhibition": "-17% (inactive)"}
{"smiles": "Cc1ccc(O)c(-n2nc3ccccc3n2)c1", "activity change, negative = inhibition": "9.2% (inactive)"}
{"smiles": "Nc1c(CC(=O)O)cccc1C(=O)c1ccc(Br)cc1", "activity change, negative = inhibition": "0.293% (inactive)"}
{"smiles": "C[N+]1(C)[C@@H]2CC(OC(=O)[C@H](CO)c3ccccc3)C[C@H]1[C@@H]1O[C@@H]12", "note": "(stereo not given in full)", "activity change, negative = inhibition": "7% (inactive)"}
{"smiles": "NC(=O)C(c1ccccc1)(c1ccccc1)[C@@H]1CCN(CCc2ccc3c(c2)CCO3)C1", "activity change, negative = inhibition": "-0.551% (inactive)"}
{"smiles": "CCCOC(=O)c1ccc(O)cc1", "activity change, negative = inhibition": "-10.8% [at 92.2 µM] (inactive)"}
{"smiles": "Cc1cc(O)c2ccccc2c1O", "activity change, negative = inhibition": "-9.74% (inactive)"}
{"smiles": "Cc1ccc(C(=O)c2ccc(CC(=O)O)n2C)cc1", "activity change, negative = inhibition": "-1.95% (inactive)"}
{"smiles": "COC(=O)c1nc(Cl)c(Cl)nc1N", "Potency": "10.5 µM (active)"}
{"smiles": "Oc1c(Br)cc(Br)c2cccnc12", "activity change, negative = inhibition": "9.84% (inactive)"}
{"smiles": "CC(C)(C)c1nnc(NS(=O)(=O)c2ccc(N)cc2)s1", "activity change, negative = inhibition": "-0.65% (inactive)"}
{"smiles": "COc1ccc(-c2cc(=S)ss2)cc1", "activity change, negative = inhibition": "-28.1% (inactive)"}
{"smiles": "N=C(N)N", "activity change, negative = inhibition": "1.23% (inactive)"}
{"smiles": "O=C(O)Cc1ccc2c(c1)C(=O)c1ccccc1CO2", "activity change, negative = inhibition": "-0.0899% (inactive)"}
{"smiles": "Nc1ccc(O)c([N+](=O)[O-])c1", "activity change, negative = inhibition": "-22.5% [at 92.2 µM] (inactive)"}
{"smiles": "O=C(O)Cc1cccc(-c2cc(CCCCCCc3ccc(O[C@H]4O[C@H](CO)[C@@H](O)[C@H](O)[C@@H]4O)c(-c4cccc(CC(=O)O)c4)c3)ccc2O[C@H]2O[C@H](CO)[C@@H](O)[C@H](O)[C@@H]2O)c1", "activity change, negative = inhibition": "-3.38% [at 0.727 µM] (inactive)"}
{"smiles": "O=Cc1ccc(O)c(O)c1O", "activity change, negative = inhibition": "-2.1% (inactive)"}
